Screening data as filed in PubChem BioAssay.
TbPYK inhibitor: qHTS of Trypanosoma Brucei Inhibitors; 410,000 tested, 0.12% active; Potency, µM (doses to about 76.8 µM), most hits filed as inhibitors; TbPYK enzyme, Kinase-Glo Plus ATP luminescence, 45 min; pyruvate kinase (Trypanosoma brucei), Q57TT1; further: nearly all actives have a fitted effect of over 50% in size
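Activity of T. brucei pyruvate kinase was followed by Kinase-Glo Plus luminescence after the enzyme reacted 45 min at room temperature with 130 uM ADP (final) and substrate. Test compounds were added before ADP at multiple concentrations.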
Cycloheximide cs: Cycloheximide Counterscreen for Small Molecule Inhibitors of Shiga Toxin. cell reporter, cycloheximide protein synthesis inhibition counterscreen. max response, %. 300,000 tested, 12% active; in the data active means max response mostly above about 13%, no sharp cut-off; inactive means mostly below about 14%; further: read at 38.3 µM for the half of the compounds with a filed dose
Shiga toxin inh: A qHTS for Small Molecule Inhibitors of Shiga Toxin; Vero cells, Shiga toxin protein synthesis inhibition reporter; inhibition, % at 38.7 µM; 290,000 tested, 9.2% active; AID 2315, 2010; in the data active means inhibition mostly above about 28%, no sharp cut-off; inactive means mostly below about 43%
LmPK inhibitor: qHTS Assay for Inhibitors of Leishmania Mexicana Pyruvate Kinase (LmPK); Q27686; purified LmPK, Kinase-Glo ATP luminescence, 1 h; Potency, µM (highest dose often 57.5 µM), most hits filed as inhibitors; 290,000 tested, 0.37% active; AID 1721, 2009
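Purified LmPK (0.1 nM) converted ADP (0.1 mM) to ATP with PEP (0.5 mM) in imidazole buffer pH 7.2 with KCl and MgCl2, 1 h at room temperature. ATP was read by Kinase-Glo luminescence; data normalized to uninhibited and no-enzyme controls.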
Giardia FBPA inh: qHTS Assay for Inhibitors of Fructose-1,6-bisphosphate Aldolase from Giardia Lamblia; 290,000 tested, 0.71% active; Potency, µM (doses to about 59.6 µM), hits mostly inhibitors; purified Giardia FBPA; A8B2U2; further: nearly all actives have a fitted effect of over 55% in size
Target sequence (A8B2U2 whole entry, looked up): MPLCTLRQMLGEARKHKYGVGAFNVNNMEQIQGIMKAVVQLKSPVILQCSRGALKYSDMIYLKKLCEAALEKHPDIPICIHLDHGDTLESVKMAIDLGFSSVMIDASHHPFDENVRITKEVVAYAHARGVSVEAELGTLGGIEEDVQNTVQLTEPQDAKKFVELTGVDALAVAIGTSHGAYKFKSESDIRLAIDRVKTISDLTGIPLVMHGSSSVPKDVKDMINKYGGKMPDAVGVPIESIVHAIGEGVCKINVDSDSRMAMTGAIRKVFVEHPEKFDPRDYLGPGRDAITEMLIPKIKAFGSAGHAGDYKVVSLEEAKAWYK
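Giardia FBPA (40 nM reagent) was preincubated 10 min at RT with compound (up to 57.5 uM final), then substrate plus GAPDH/TPI/NAD/arsenate coupling system with diaphorase/resazurin was added; resorufin fluorescence (525/598 nm) was read after 20 min.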
RE007 growth inh: qHTS Assay for Inhibitors of the HIV-1 protein Vpr | AID 651644, 2012 | Potency, µM (series often up to 92.2 µM), hits mostly inhibitors | S. pombe RE007 Vpr strain, BacTiter-Glo ATP luminescence, 24 h | 360,000 tested, 0.21% active; active means well fitted falling curve with a large enough effect; inconclusive means small, poorly fitted or top-dose-only effect; inactive means no such curve, though single readings can be large or run the other way; further: nearly all actives have a fitted effect of over 50% in size
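Fission yeast RE007 carrying one integrated HIV-1 vpr copy, seeded at OD 0.01 in PMG+AL medium with 23 nL pinned compound. Grown 24 h at 30 degrees; viability read by BacTiter-Glo luminescence after 5 min.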
A number is an active result; n = inactive; u = inconclusive; x = not tested or not shown; ! = not active in a repeat; [ ] = another dose, or the depositor's remark. Shown is part of a subset that was picked to be rich in hits. Unless noted, the call rests on the fitted dose curve; in most records, active means well fitted curve in the direction sought with a large enough effect; inconclusive means small, poorly fitted or top-dose-only effect, or another doubt; inactive means no such curve, though single readings can be large; an effect the other way counts as inactive or inconclusive.

SMILES | TbPYK inhibitor | Cycloheximide cs | Shiga toxin inh | LmPK inhibitor | Giardia FBPA inh | RE007 growth inh
Cc1ccc(N2CCn3c2nc2c3c(=O)n(CCc3ccccc3)c(=O)n2C)cc1C | n | x | x | x | x | x
Cc1c(C)c2c(cc(C)c3c(-c4ccccc4)coc32)oc1=O | n | x | x | x | x | x
CCOC(=O)c1ccc(CSc2ncn[nH]2)o1 | n | n | n | n | n | n
Cc1cc(N2CCCCC2)ccc1C=C1C(=O)N(C)C(=S)N(C)C1=O | u | n | n | n | n | n
Cc1cccc(Nc2c(-c3cccs3)nc3nc(C)cc(C)n23)c1 | n | x | x | x | x | x
COc1ccc(/C=N/N=C(\N)c2nonc2N)cc1OC | n | 31.0 | 108.1 | n | n | n
CC1(C)CCCC2=C1CC1C(=O)N(N)C(=O)C1C2 (configuration not stated) | n | n | n | n | n | n
COc1ccc(NC(=O)CSc2ccccn2)cc1 | n | 49 | 62 | n | n | n
S=C(Nc1cccnc1)N1CCN(c2ccccc2Cl)CC1 | n | n | n | n | n | n
Cn1c(O)c(N=Nc2ccccc2[N+](=O)[O-])c2ccccc21 | n | 31 | 75 | n | n | n
Clc1ccc(SCc2cc(Cl)nc(-c3ccccc3)n2)cc1 | n | x | x | x | x | u
Cc1ccc(C)c2c1cc(C)c1nnc(SCC(=O)c3cccs3)n12 | u | n | n | u | u | n
O=C(c1ccc(Cl)cc1)N1CCN(c2ccc(N3CCOCC3)nn2)CC1 | n | x | x | x | x | n
Cc1cc(F)ccc1NC(=O)C1CCCO1 (configuration not stated) | n | n | n | n | n | n
CCOc1ccc(/C=N/Nc2ccccn2)cc1 | n | 34.1 | 69.9 | u | n | n
Cc1cc2n(n1)SC(Nc1ccc(F)cc1)N2 (configuration not stated) | n | 13 | 41 | n | n | n
CCOC(=O)c1ccc(-n2c(CCC(=O)O)ccc2-c2ccc(Br)cc2)cc1 | n | x | x | x | x | x
C=CCn1cnc2c(nnn2-c2ccc(OC)c(OC)c2)c1=O | n | n | n | n | n | n
NS(=O)(=O)c1ccc(CNC(=S)NC2CC2)cc1 | n | n | n | n | n | n
CC(C)COc1ccc(C(=O)CCN2CCCCC2)cc1 | n | n | n | n | n | u
COc1ccc(/C=C2\SC(=S)N(CC(=O)NC3C=CS(=O)(=O)C3)C2=O)cc1 (configuration not stated) | n | n | n | n | n | n
Cc1cccc(NS(=O)(=O)c2cccc(C(=O)NCCCN3CCOCC3)c2)c1 | n | x | x | x | x | n
Cc1c(C(C)(C)O)[nH]c2cc(C(F)(F)F)ccc12 | n | n | n | n | n | n
Cc1ncc(CO)c2c1Oc1nc(-c3ccccc3)nc(SCC(=O)Nc3cccc(C(F)(F)F)c3)c1C2 | n | x | x | x | x | x
O=C(CSc1nccn1Cc1ccccc1)Nc1nc2ccccc2s1 | n | x | x | x | x | x
SMILES | TbPYK inhibitor | Cycloheximide cs | Shiga toxin inh | LmPK inhibitor | Giardia FBPA inh | RE007 growth inh
O=C(Nc1nc2c(s1)CCCC2)c1cc(-c2ccc3c(c2)OCO3)nc2ccccc12 | x | 26 | n | n | n | x
CC(=O)c1cccc(NC(=O)NNC(=O)CCC(=O)Nc2ccc(C)c(C)c2)c1 | n | n | n | n | n | n
COc1ccc(S(=O)(=O)N2CCCCC2)cc1C(=O)N1CCCC1 | n | n | n | n | x | n
COc1cc(C(=O)Nc2ccc(C)cc2)c2ccccc2n1 | n | n | n | n | n | n
CCC(C(=O)NC1CCCCC1)n1c(SCc2ccccc2F)nc2ccncc21 (configuration not stated) | n | 17! | n | n | n | n
O=C1CCC(=O)N1CCSC(=S)N1CCOCC1 | n | n | 41 | n | n | n
O=C(Nc1cccc(Cl)c1)N1CCc2ccccc2C1 | n | 34 | 35 | n | n | n
COc1cccc(-c2cc(C(=O)N3CCc4ccccc4C3)[nH]n2)c1 | n | 26 | 38 | n | n | n
O=C(CSCc1ccc(F)cc1)NC1CCCC1 | n | 26 | 37 | n | n | n
CSc1ccc(CNc2ccc(C)c(C)c2)cc1 | n | 25 | 79 | n | n | n
CCOc1ccc(NC(=O)NC(=O)N(C)S(=O)(=O)c2ccc(C)cc2)cc1 | n | n | n | n[11.5 µM] | n | n
O=C(N/N=C/c1cn[nH]c1-c1ccccc1)c1ccco1 | n | 26 | 72 | n | n | n
N/C(=N\NC(=O)Nc1ccc(Cl)cc1)c1ccccn1 | n | 39 | 88 | n | u | n
O=C(Cn1cc(C(F)(F)F)ccc1=O)Nc1ccccc1 | n | 12 | 44 | n | n | n
CCOc1ccc(C2=NNC(c3cccs3)=Nc3ccc(OC)cc32)cc1 | n | 34.9 | 84.8 | n | n | n
Cc1nc2cc(NCc3ccccc3O)ccc2n1Cc1ccccc1 | n | 69.1 | 91.9 | n | n | n
Cc1nc(NC(=O)/C=C/c2ccccc2)sc1C(=O)N(C)C | n | 40.2 | 80.3 | n | n | x
COc1cccc(NC(=O)C2CCCCC2)c1 | n | 29 | 44 | n | n | n
COc1ccc(CCNc2ncccc2C#N)cc1OC | n | 44.4 | 87.7 | n | n | n
CN1CCN(c2cccc3c2C(=O)c2ccccc2C3=O)CC1 | n | 36 | 47 | n | n | n
CC(C)OC(=O)c1ccc(NC(=O)C2C3CC4OC(=O)C2C4C3)cc1 (configuration not stated) | n | 33 | 60 | n | n | n
O=[N+]([O-])c1cccc(N/N=C/c2ccc(N3CCOCC3)cc2)c1 | n | 50 | 80 | n | n | n
CN(c1ccccc1)c1nc(N)c([N+](=O)[O-])c(N2CCOCC2)n1 | n | n | n | n | n | n
Nc1nc(CSC(=S)N2CCOCC2)nc(Nc2ccc(F)cc2)n1 | n | n | n | n | n | n
COc1cc(CNc2ncn[nH]2)ccc1OCc1cccc(C)c1 | n | 48 | 70 | n | n | n
SMILES | TbPYK inhibitor | Cycloheximide cs | Shiga toxin inh | LmPK inhibitor | Giardia FBPA inh | RE007 growth inh
CSc1ccc(C(O)c2ncc(-c3ccccc3Cl)[nH]2)cc1 (configuration not stated) | n | x | x | x | x | n
NS(=O)(=O)c1ccc(N=Nc2c[nH]c(=O)c(O)c2)cc1 | u | n | n | u | 7.06µM | n
O=C(CCC(=O)N1CC2CCCN2c2ccccc21)NCc1ccc(Cl)cc1 (configuration not stated) | n | x | x | x | x | x
CCCCn1c(=O)n(-c2cc(OC)ccc2OC)c(=O)c2c3c(sc21)CN(C(C)=O)CC3 | n | x | x | x | x | x
CCOC(=O)N1N=C(c2ccccc2)CC1(O)C(F)(F)F (configuration not stated) | n | 49 | 101 | n | n | n
CNc1oc(-c2cccs2)nc1C#N | n | n | n | n | n | n
Cc1cccc(OC(=O)CSc2nnc(-c3ccc4c(c3)OCO4)o2)c1C | n | x | x | x | x | x
